Data on 40 compounds can be found in PubChem BioAssay (Tox21).

Molecules are shown by their SMILES. Records with an inconclusive call do not appear. Entries that show only a call come without a potency. Calls of active or inactive are those of the source. Calls follow the shape of the full dose curve.
Potency is read from the fitted curve at half-maximal effect.

This test can be described thus: p53 small molecule agonists, cell-based qHTS assay with rat liver microsomes (AID 1963578). To be noted: HCT-116 p53RE-bla, beta-lactamase ratio, 16 h; series mostly up to 66 µM. From the text:
U.S. Tox21 Program National Center for Advancing Translational Sciences [NCATS] Division of Preclinical Innovation [DPI] U.S. Environmental Protection Agency [EPA] National Institutes of Environmental Health Sciences [NIEHS] National Toxicology Program [NTP] U.S. Food and Drug Administration [FDA] Tox21 Assay Overview: p53, a tumor suppressor protein, is activated following cellular insult, including DNA damage and other cellular stresses. The activation of p53 regulates cell fate by inducing DNA repair, cell cycle arrest, apoptosis, or cellular senescence. The activation of p53, therefore, is a good indicator of DNA damage and other cellular stresses. […] The activation of the reporter gene under culture conditions can be detected by fluorescence intensity. This cell line was used to screen the Tox21 10K compound library in the condition of presence of rat liver microsomes and to identify agonists that activate the p53 signaling pathway after in vitro metabolic activation (Ooka et al., Archive of Toxicology 96:1975-1987, 2022).
Tox21 Assay Protocol Summary: The p53RE-bla cells were dispensed at 4,000cells/3ul/well in 1536-well black-clear bottom plates. After the assay plates were incubated at 37 C, 5% CO2 incubator for 5 hours, 23 nL of compounds dissolved in DMSO, positive controls or DMSO only was transferred to the assay plate. Following compound addition, 3 uL of rat liver microsomes (Molecular Toxicology, Boone, NC) at final concentration of 0.5 mg/mL and 1uL of Beta-Nicotinamide adenine dinucleotide 2-phosphate (NADPH) at final concentration of 0.5 mg/mL were transferred to the assay plate. The plates were incubated at 37 C for 16 hours. 1 uL of LiveBLAzer detection mixture was added to each well and the plates were incubated at room temperature in the dark for 2 h.
For the compound `CC(Cc1ccccc1)N(C)Cc1ccco1` (stereo not given), the Potency entry was “inactive”.

Take `[F][Sn]([c]1ccccc1)([c]1ccccc1)[c]1ccccc1`: the Potency result was “inactive”.

In the case of `CN1C(=O)CN=C(c2ccccc2)c2cc([N+](=O)[O-])ccc21`, the Potency entry is “inactive”.

As to `OC(c1ccccc1)(c1ccccc1)C1CCNCC1`, the Potency entry is “inactive”.

Take `COc1cc(Cl)c(OC)cc1Cl`: the Potency result is “inactive”.

As to `Clc1cccc(N2CCNCC2)c1`, the Potency result was “inactive”.

For `CC(=O)CCc1ccc2c(c1)OCO2`, the Potency result is “inactive”.

On to `CC(C)(C)C(=O)C(Oc1ccc(Cl)cc1)n1cncn1` (stereo not given), for which the Potency entry was “inactive”.

Consider `CC1=C(C(=O)Nc2ccccc2)S(=O)(=O)CCO1`, for which the Potency result is “inactive”.

Consider `N#CC(C#N)=NNc1cccc(Cl)c1`, for which the Potency entry is “inactive”.

Regarding `C=CC(=O)OC`, the Potency result was “inactive”.

Turning to `CCC(C)(c1ccc(O)cc1)c1ccc(O)cc1`, the Potency entry is “inactive”.

As for `CCCCCCBr`, the Potency result was “inactive”.

As to `N#CN=C1SCCN1Cc1ccc(Cl)nc1`, the Potency entry is “inactive”.

On to `COC(C)(C)CCC[C@H](C)C/C=C/C(C)=C/C(=O)OC(C)C`, for which the Potency entry was “inactive”.

Turning to `CC[C@H](C)[C@H]1O[C@]2(C=C[C@@H]1C)C[C@@H]1C[C@@H](C/C=C(\C)[C@@H](O[C@H]3C[C@H](OC)[C@@H](O[C@H]4C[C@H](OC)[C@@H](NC)[C@H](C)O4)[C@H](C)O3)[C@@H](C)/C=C/C=C3\CO[C@@H]4[C@H](O)C(C)=C[C@@H](C(=O)O1)[C@]34O)O2`, the Potency entry is “inactive”.

On to `CC(=O)OC1(c2ccccc2)CCN(CCc2ccccc2)CC1`, for which the Potency result was “inactive”.

Turning to `c1ccc2cc3c(cc2c1)-c1cccc2cccc-3c12`, the Potency was 18 µM (active).

With `CCC[N+](CCC)(CCC)CCC`, the Potency result is “inactive”.

`CC(C)N(C(=O)COc1nnc(C(F)(F)F)s1)c1ccc(F)cc1`: the Potency result was “inactive”.

In the case of `C=CC(=O)OCCCCOC(=O)C=C`, the Potency result was “inactive”.

For the compound `CN/C(=N\[N+](=O)[O-])NCC1CCOC1` (stereo not given), the Potency entry is “inactive”.

With `N#CCc1ccc(Cl)cc1`, the Potency result was “inactive”.

Take `N#Cc1c[nH]cc1-c1cccc2c1OC(F)(F)O2`: the Potency result was “inactive”.

`Cc1cc(=O)[nH]o1`: the Potency entry was “inactive”.

Consider `CCCC[N+]1(C)[C@@H]2CC(OC(=O)[C@H](CO)c3ccccc3)C[C@H]1[C@@H]1O[C@@H]12` (stereo not given in full), for which the Potency entry was “inactive”.

Take `CC(Cl)(Cl)Cl`: the Potency result is “inactive”.

As for `NCC1(CC(=O)O)CCCCC1`, the Potency result was “inactive”.

With `CCC(C)c1cc([N+](=O)[O-])cc([N+](=O)[O-])c1OC(=O)C=C(C)C` (stereo not given), the Potency entry is “inactive”.

Consider `CCN(CC)CCc1c[nH]c2ccccc12`, for which the Potency result is “inactive”.

Take `CC(=O)c1ccc(-c2ccccc2)cc1`: the Potency result was “inactive”.

Regarding `C[C@]12CC[C@H]3[C@@H](CCC4=CC(=O)CC[C@@H]43)[C@@H]1CC[C@@H]2OC(=O)CCc1ccco1`, the Potency result is “inactive”.

As for `CC(CC(C#N)(c1ccccc1)c1ccccc1)N(C)C` (stereo not given), the Potency entry is “inactive”.

As for `CC(C)Oc1cccc(NC(=O)c2ccccc2C(F)(F)F)c1`, the Potency entry was “inactive”.

In the case of `CCCC[N+](CCCC)(CCCC)CCCC`, the Potency entry was “inactive”.

Turning to `CO/N=C(\C(=O)OC)c1ccccc1CO/N=C(\C)c1cccc(C(F)(F)F)c1`, the Potency entry is “inactive”.

For the compound `COc1ccc(/C(=C/C(=O)N2CCOCC2)c2ccc(Cl)cc2)cc1OC`, the Potency result is “inactive”.

Consider `CCCCCl`, for which the Potency entry is “inactive”.

Consider `CNC(C)Cc1ccc2c(c1)OCO2` (stereo not given), for which the Potency result was “inactive”.

Regarding `[Hg+2].[I-].[I-]`, the Potency result was “inactive”.
